Records with an inconclusive call do not appear. The source made the active and inactive calls. Calls come from the whole dose curve; as a rule, active = well fitted curve in the direction sought with a large enough effect; inconclusive = small, poorly fitted or top-dose-only effect; inactive = flat fitted curve, though single readings scatter.

Among the data in PubChem BioAssay AID624336 (National Center for Advancing Translational Sciences (NCATS), 2012) are Potency and relative growth, lower = inhibition values, retold here.

The assay in a line: Quantitative high throughput screen for delayed death inhibitors of the malarial parasite plastid: Hit Validation with Dd2 at 48 hr using Flow Cytometry. The conditions noted are these: P. falciparum Dd2 growth, flow cytometry SYBR/MitoTracker; relative growth, lower = inhibition: at 50 µM (top of the series). From the text:
The goal of this screen is to discover new antimalarial compounds that act by inhibiting the development of the apicoplast organelle in the malarial parasite Plasmodium falciparum. Some antibiotics, such as azithromycin and tetracycline, are known to interfere with the apicoplast translational machinery, and have a potent antimalarial effect. […] We developed a cell-based quantitative high throughput screen that leverages this "delayed death" phenotype to enrich for compounds that target the apicoplast. To detect small molecules that cause the delayed death phenotype, erythrocytes infected with firefly luciferase-expressing parasites were incubated with compounds for either one or two generations, corresponding to 48 and 96 hours, respectively. Growth inhibition was detected by a decrease in luciferase activity. Compounds that inhibited parasite growth in the second generation at least five-fold more potently than in the first generation were defined as delayed death inducing. These compounds were selected for confirmatory screening using a flow cytometry based assay. This hit validation assay used the Dd2 cell line and measured at 48 hours. NIH Molecular Libraries Probe Production Network [MLPCN] NIH Chemical Genomics Center [NCGC] MLPCN Grant: R21 NS059500 Assay Provider: David Fidock and Eric Ekland, Columbia University
Test compounds were diluted in 20 microliters of complete media (RPMI 1640 with 0.5% w/v Albumax (GIBCO), 24 mM sodium bicarbonate (Sigma) and 10 ug/mL gentamycin (Gibco)) in clear 384-well plates (Greiner). All liquid handling was conducted using a Bio Tek Precision 2000 pipetting system. Twenty microliters of infected erythrocytes, 0.2% parasitemia (for 48 hour time points) or 0.1% parasitemia (for 96 hour time points) were added to the compound dilutions (1% hematocrit, final concentration; 40 microliters, total culture volume). The assay plates were incubated for 48 hours, or 96 hours, at 37 masculine C in a humidified chamber (Billups- Rothenberg, Del Mar, CA, USA), gassed with 5%CO2/5%O2/ 90%N2. After one generation (48 hours), 5 microliters of culture were harvested and transferred to a second 384 well plate for fluorescent staining. Samples were stained with 30 microliters of 2 x SYBR Green I (Invitrogen) and 150nM MitoTracker Deep Red (Invitrogen) diluted in 0.9% NaCl, 0.2% dextrose (Baxter) supplemented with 2.5% Fetal Calf Serum (Gibco) (saline/FCS). Mature erythrocytes lack nuclei and mitochondria, therefore only parasitized erythrocytes retain the SYBR Green I and MitoTracker Deep Red. After 30 minutes at 37 masculine C, the stained cells were diluted in an additional 60 microliters of saline/FCS. The samples were harvested directly from the 384 well plate using a Hypercyt High Capacity Flow Platform (Intellicyt) paired with a C6 Flow Cytometer (Accuri). The flow cytometry files were analyzed using FlowJo software (FlowJo).
A general note: A flow cytometer gives signals particle by particle.
As to `N#Cc1cccc(NC(=O)Cn2c3[n+](c4ccc(C(F)(F)F)cc42)CCCCC3)c1`, the Potency was 26.1 µM (active). With `COc1ccccc1N1CCN(CCC(=O)Nc2ccc(F)cc2)CC1`, the relative growth, lower = inhibition is 0.587 (active). Consider `c1csc(CNc2ncnc3nc[nH]c23)c1`, for which the Potency entry is “inactive”.

In the case of `CCC(=O)OC1C(N(C)C)CC(C)O[C@H]1O[C@H]1[C@H](C)[C@@H](O[C@H]2CC(OC)[C@@H](O)C(C)O2)[C@H](C)C(=O)O[C@@H](CC)[C@](C)(O)[C@@H](O)[C@H](C)C(=O)[C@@H](C)C[C@]1(C)O` (stereo partly specified), the Potency was 34.1 µM (active). With `CCOC(=O)c1ccc2c(c1)n(CC)c(/C=C/N(C)c1ccccc1)[n+]2CC`, the Potency is 2.08 µM (active).

`Cc1ccc(S(=O)(=O)Nc2ccc(C(=O)Nc3ccncc3)cc2)cc1`: the relative growth, lower = inhibition was 0.257 (active). As for `Cc1ccc(-n2c(-c3ccc(Cl)cc3)c[n+]3c2CCC3)cc1`, the Potency was 2.64 µM (active). On to `Cc1ccc(CN2CCC(n3nccc3NC(=O)c3ccccc3C)CC2)o1`, for which the Potency was 2.38 µM (active). Still for that read-out and setting: the value for `COc1ccc2c(ccc[n+]2CC(=O)c2ccccc2)c1` was 7 µM (active).

`COc1cccc(CN2CCN(c3nc4nonc4nc3N3CCCCC3)CC2=O)c1`: the Potency was 14 µM (active). As for `O=C(CNC(=O)C1CCCCC1)OC(C(=O)c1ccccc1)c1ccccc1` (stereo unspecified), the Potency entry was “inactive”.

`CCOc1ccc(NC(=O)C[n+]2ccc(N(C)C)cc2)cc1`: the Potency was 2.57 µM (active). On the same count and under the same terms, the value for `CN(C)c1ccc(CN(C(=O)c2ccccc2Br)C2CCS(=O)(=O)C2)cc1` (stereo unspecified) was 9.14 µM (active).

On to `CC1=Nc2cc(C(=O)N3CCCC3)ccc2Sc2ccc(C)cc21`, for which the relative growth, lower = inhibition is 0.214 (active). As to `COc1ccc(NC(=S)N2CCC(Cc3ccccc3)CC2)cc1OC`, the Potency is 10.8 µM (active).

Take `Cc1sc2nc[nH]c(=O)c2c1-c1ccc(Cl)cc1`: the Potency was 31.7 µM (active). On the same count and under the same terms, the value for `O=C(CSc1ccc(-c2cccnc2)nn1)Nc1ccccc1C(F)(F)F` was 8.74 µM (active).

As for `CO[C@@H]1[C@@H](OC2OC(C)C(OC3CC(C)(O)C(OC(=O)CC(C)C)C(C)O3)C(N(C)C)C2O)[C@@H](CC=O)C[C@@H](C)C(=O)/C=C\C2O[C@H]2C[C@@H](C)OC(=O)C[C@H]1OC(C)=O` (stereo partly specified), the Potency is 1.04 µM (active). Same read-out and setting: the result for `CCCCN(CCCNC(=O)c1ccc(CS(=O)(=O)c2ccc(OC)cc2)o1)Cc1ccccc1` reads 6.24 µM (active). On to `COc1cc(C(C)=O)ccc1OCC(O)CN1CCN(c2cc(C)cc(C)c2)CC1` (stereo unspecified), for which the Potency result was “inactive”. In the case of `CCCc1c(CC)c(=N)c2ccccc2n1C`, the relative growth, lower = inhibition was 0.187 (active). Turning to `CCCCN(CCCNC(=O)C1CCN(C(=O)c2cc3sccc3n2C)CC1)Cc1ccccc1`, the Potency is 3.62 µM (active). Still for that read-out and setting: the value for `Brc1cccc(OCCCCN2CCCCC2)c1` was 2.36 µM (active). On the same count and under the same terms, the result for `COCCNC(=O)c1cccc(OC2CCN(Cc3cccc(SC)c3)CC2)c1` reads “inactive”.

In the case of `CCCc1cc(=O)oc2cc(OC(C)C(=O)NCc3ccccn3)c(Cl)cc12` (stereo unspecified), the Potency is 20.8 µM (active). Still for that read-out and setting: the result for `CCCCOc1ccc(N2C(N)=NC(N)=NC23CCCCC3)cc1` reads 23 µM (active).

As for `CCOc1ccc(S(=O)(=O)Nc2cc(S(=O)(=O)N(CC)CC)ccc2N2CCCC2)cc1`, the relative growth, lower = inhibition was 0.264 (active). Consider `O=C(Nc1ccccc1N1CCOCC1)c1cccc(S(=O)(=O)N2CCOCC2)c1`, for which the Potency is 14.7 µM (active).

Turning to `Cc1c(F)c(N2CCNC(C)C2)cc2c1c(=O)c(C(=O)O)cn2C1CC1` (stereo unspecified), the Potency was 4.14 µM (active). On the same count and under the same terms, the value for `Clc1ccc(-c2c[n+](Cc3ccc(Cl)cc3Cl)c3n2CCCCC3)cc1` was 5.44 µM (active). For the molecule `CN(C)S(=O)(=O)c1cc(NC(=O)C2=COCCO2)ccc1Cl`, the relative growth, lower = inhibition is 1.39 (active).
